# Measured values: PubChem BioAssay AID651815 (National Center for Advancing Translational Sciences (NCATS), 2012)
# Hit rate of the full screen: of about 2,100 compounds, about 1,100 (52%) were called active. Roughly 29% stayed inconclusive and do not appear here. So high a share suggests a set chosen from earlier hits. The list shows a part of the results. Values without a mark were called inactive. Calls follow the shape of the dose curve; as a rule, active = well fitted inhibition curve with a large enough effect; inconclusive = small, poorly fitted or top-dose-only effect; inactive = no such curve, though single readings can be large or run the other way.
# Target: DNA dC->dU-editing enzyme APOBEC-3F (Homo sapiens) (UniProt Q8IUX4)
# Sequence (Q8IUX4 whole entry, looked up): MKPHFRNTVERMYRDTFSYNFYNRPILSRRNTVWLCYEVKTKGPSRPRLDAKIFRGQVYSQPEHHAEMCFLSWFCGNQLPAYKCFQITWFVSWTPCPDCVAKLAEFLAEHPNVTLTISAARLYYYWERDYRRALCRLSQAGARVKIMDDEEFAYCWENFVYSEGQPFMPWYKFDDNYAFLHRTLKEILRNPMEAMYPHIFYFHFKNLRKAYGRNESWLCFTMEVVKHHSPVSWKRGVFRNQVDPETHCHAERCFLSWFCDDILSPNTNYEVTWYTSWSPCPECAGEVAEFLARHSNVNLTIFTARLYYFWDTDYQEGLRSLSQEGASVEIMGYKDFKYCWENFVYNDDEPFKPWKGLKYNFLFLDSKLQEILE
# Assay: qHTS for inhibitors of Vif-A3F interactions: Cherry picks counterscreen; also: nearly all actives have a fitted effect of over 65% in size
# Conditions: HeLa A3F-eYFP/Vif cells, eYFP fluorescence, 24 h; series mostly up to 46.1 µM; activity, negative = inhibitor: at the top concentration
# From the text: The recent discovery and characterization of host restriction factors, which provide a potent defense to invading retroviruses, has provided new targets for antiviral drug development. APOBEC3G (A3G) and APOBEC3F (A3F) are potent cytidine deaminases that block HIV-1 replication; HIV-1 expresses the Vif protein, which counteracts A3G and A3F by binding to them and inducing their proteasomal degradation. The Vif-A3G and Vif-A3F interactions provide two potential targets for development of small molecules which can interfere with the ability of Vif to degrade A3G or A3F. […] To identify inhibitors that can interfere with Vif mediated degradation of A3G and A3F, we have developed Hela cell lines that stably express A3G or A3F tagged with eYFP at the C-terminal end (A3G-eYFP or A3F-eYFP, respectively) and Vif. In the absence of an inhibitor, Vif induces degradation of A3G-eYFP and A3F-eYFP, and the cells are not fluorescent. In the presence of an inhibitor, it is expected that Vif will be unable to degrade A3G-eYFP and/or A3F-eYFP, resulting in an increase in yellow fluorescence. In this counterscreen assay, Vif A3F was screened against the cherry picks ordered from the MLSMR. NIH Chemical Genomics Center [NCGC] NIH Molecular Libraries Probe Centers Network [MLPCN] MLPCN Grant: MH093245 Assay Submitter (PI): Vinay Pathak, National Cancer Institute
# A3F-Vif cells were harvested from T225 flask and resuspended in phenol free OPTI-MEM medium with 5% FBS. Then 5 uL of 140,000 cells/mL resuspended cells was dispensed into each well of low base Aurora COC 1,536-well plates (black walled, clear bottom) using a Multidrop Combi dispenser. After overnight culture at 37 deg C with 5% CO2, a total of 23 nL of compounds at 5 selected concentrations from the NPC or positive control (2 mM stock of MG132) in DMSO was transferred to each well of the assay plate using a pintool (Kalypsys, San Diego, CA), and the plates were further incubated at 37 deg C with 5% CO2 for 24 hours. After that, the plates were measured on Acumen Explorer (TTP Lab Tech). The fluorescence was detected by 488 nm/Ex and […].
# % is scaled to controls: 0 for no effect and ±100 for the full control effect; potency is read from the fitted curve at half-maximal effect.
Structure (SMILES),Potency,"activity, negative = inhibitor"
O=C(/C=C/c1ccc(Cl)cc1)c1ccc([N+](=O)[O-])o1,9.94 µM (active),–
c1cncc(-c2nc(NCc3cccs3)c3ccccc3n2)c1,–,-5.28%
Nc1c(C(=O)Nc2ccc(S(=O)(=O)N3CCCC3)cc2)sc2nc3cc4c(cc3cc12)CCC4,14.6 µM (active),–
Cc1ccccc1C1CC(c2cccs2)=NN1S(C)(=O)=O (configuration not stated),–,-23.5%
Cc1ccc2nc(SCC(=O)Nc3ccc4sc(C)nc4c3)c(C#N)cc2c1,16.4 µM (active),–
Cc1cc2nc3c(=O)n(CCc4ccccc4)c(=O)[nH]c3nc2cc1N,5.17 µM (active),–
NC(=O)CSc1nc2c(sc3ccccc32)c(=O)n1CCCC(=O)NCC1CCCO1 (configuration not stated),–,-9.59%
Cc1cc(/C=C/c2ccnc3ccccc23)ccc1N(C)C,10.3 µM (active),–
Cc1ccc(-c2nc(-c3cc4cccc(OCc5cccc(F)c5)c4oc3=O)no2)cc1,23.1 µM (active),–
COc1cccc(/C(O)=C/c2nc3ccc(C(=O)NCCc4ccc(Cl)cc4)cc3[nH]c2=O)c1,16.4 µM (active),–
COc1cc(/C=C/C(=O)c2ccc3c(c2)OCCO3)cc(Br)c1OCC(=O)N(C)C,14 µM (active),–
COc1ccc(C(=O)C(C)[n+]2ccc(C)c3ccccc32)cc1[N+](=O)[O-] (configuration not stated),–,0.317% [at 36.9 µM]
CC(=O)c1cc(NC(=O)c2ccc(C)cc2)c(=O)oc1/C=C/N(C)C,11.6 µM (active),–
Cc1ccc2[nH]c3c(c2c1)CN(C(=O)CN1CC(C)OC(C)C1)CC3 (configuration not stated),–,-19.8% [at 36.9 µM]
O=C(NCc1ccc2c(c1)OCO2)c1cc([N+](=O)[O-])ccc1N1CCCCC1,1.58 µM (active),–
CCSC1=N/C(=C\C=C2/Oc3ccccc3N2CC)C(=O)S1,14.6 µM (active),–
COC(=O)C1=COC(C)C2CN3CCc4c([nH]c5cc(OC)c(OC)cc45)C3CC12 (configuration not stated),–,-28.4%
Cc1onc(-c2c(F)cccc2Cl)c1C(=O)O/N=C(\N)c1ccc([N+](=O)[O-])o1,–,-16.6% [at 36.9 µM]
COc1cc2c(cc1OC)C(C)N(C(=O)c1cc(C)on1)CC2 (configuration not stated),0.994 µM (active),–
COc1ccccc1-c1cc(C(=O)NN)[nH]n1,–,-2.26% [at 36.9 µM]
Fc1cccc(F)c1/C=N/NC(=S)Nc1cccnc1,–,4.36%
COC(=O)c1sc2nc(CSc3ccc(Br)cc3)[nH]c(=O)c2c1C,–,-15.7%
C(=Cc1c[nH]c2ccccc12)c1nccc2ccccc12,20.6 µM (active),–

Structure (SMILES),Potency,"activity, negative = inhibitor"
CCOC(=O)c1sc2cc([N+](=O)[O-])cc(SCC(C)C)c2c1N,2.31 µM (active),–
O=C1NC(c2ccccc2Br)=N/C1=C\c1ccco1,–,-3.88%
O=C(N/N=C/c1c(O)n(-c2ccc(Cl)cn2)c(=O)c2ccccc12)c1ccncc1,–,-29.3%
CCN1C(=S)SC(=O)C1=C1C=C(C)N(Cc2ccco2)C(C)=C1,15.8 µM (active),–
Oc1sc(C=Nc2ccc(F)cc2)c2ccccc12,20.6 µM (active),–
COc1ccc(C(C)(O)c2nc(-c3ccccc3OC)cs2)cc1 (configuration not stated),12.5 µM (active),–
Cc1ccnc(N/C=C(\C#N)c2nc(-c3cccc(Br)c3)cs2)c1,15.8 µM (active),–
COc1ccc(NC(=O)C2(C)Cc3c(-c4cccc(NC(C)=O)c4)ccnc3O2)cn1 (configuration not stated),7.04 µM (active),–
Cc1c(C(=O)Nc2ccc(C(C)C)cc2)sc2nc3n(c(=O)c12)CCC3,–,-7.16%
Cc1ccnc(NC(=O)Nc2ccc3c(c2)N(C)C(=O)CS3)c1,23.1 µM (active),–
CN(C)c1ccc(C2C=C(c3ccccc3)Nc3nnnn32)cc1 (configuration not stated),16.4 µM (active),–
COc1ccc(-n2nc3c(N4CCCC(C(=O)NCCc5ccccc5C)C4)nnc(C)c3c2C)cc1 (configuration not stated),25.9 µM (active),–
COc1ccc(-c2csc(NC(=S)NC(=O)/C=C/c3ccco3)n2)cc1Br,6.27 µM (active),–
Cc1ccc(Cn2nnc3c(=O)n(CC(=O)NCc4ccccc4)cnc32)cc1,14 µM (active),–
CCOC1=C2CN(S(=O)(=O)c3ccc(C)cc3)[C@H](c3cccc4ccccc34)C[C@H]2C(C#N)(C#N)C(C#N)(C#N)C1,–,-5.71% [at 36.9 µM]
N#Cc1c(-c2ccccc2)c(-c2ccccc2)nn(CC(=O)NNC(=O)Nc2ccccc2)c1=O,4.44 µM (active),–
COC(=O)c1c(-c2ccccc2Cl)noc1/C=C/N(C)C,–,10.2% [at 36.9 µM]
CC(C)(C)c1ccc(Cn2c(=O)cnc3ccccc32)cc1,–,-20.8%
O=C(NC(=S)Nc1ccc(N2CCCCC2)c(Cl)c1)c1ccc2c(c1)OCCO2,–,-28.4%
O=C(N/N=C/c1cccs1)c1n[nH]c2c1CCC2,6.27 µM (active),–
O=c1c(O)c(-c2cccs2)oc2ccccc12,2.59 µM (active),–
CCN(c1ccc(NC(=O)CCc2nc3sc4c(c3c(=O)[nH]2)CCCC4)cc1)C(C)C,–,-28.5%
COc1ccc(-c2cnc3c(c2)CCC3(C#N)C#N)cc1,14 µM (active),–

Structure (SMILES),Potency,"activity, negative = inhibitor"
CC[N+](C)(C)c1ccc(/C=C/c2ccncc2)cc1,20.6 µM (active),–
CC(C)CC[n+]1ccccc1/C=C/c1ccc(N(C)C)cc1,18.4 µM (active),–
c1ccc(Nc2nc(-c3ccccn3)cs2)cc1,–,-11.1%
COc1ccc2c(c1)c1nc3ccccc3nc1n2CC(=O)OC(C)C,3.66 µM (active),–
COc1cc(C(=O)Nc2ccc(C)cc2)c2ccccc2n1,1.77 µM (active),–
CCn1nc(-c2ccccc2)c2nc3ccccc3nc21,20.6 µM (active),–
CCC(=O)Nc1nc2ccc(NC(=O)c3cc(OC)c(OC)c(OC)c3)cc2s1,–,-5.46% [at 36.9 µM]
N#C/C(=C\c1ccc(-c2ccc(C(=O)O)cc2)o1)c1nc2ccccc2[nH]1,2.59 µM (active),–
Cc1sc2nc(SCC(=O)N3CCOCC3)[nH]c(=O)c2c1-c1ccccc1,–,-14.6%
COc1ccc(NC(=O)C2Cc3c(-c4cccc(NC(C)=O)c4)ccnc3O2)cn1 (configuration not stated),7.9 µM (active),–
COc1ccc2o/c(=N/NC(=O)c3cccs3)c(C(N)=O)cc2c1,7.04 µM (active),–
C/C(=N/NC(N)=S)c1ccc(Br)s1,–,6.46%
CCN(CC)C(=O)c1ccc(/C=C/c2c[nH]c3ccccc23)[n+](C)c1,16.4 µM (active),–
CCOC(=O)c1c(-c2ccc(OC)cc2)csc1/N=C/C1=C(O)CCCC1=O,–,-3.87%
Cc1cccc(-c2noc(-c3ccc(NCc4ccco4)c([N+](=O)[O-])c3)n2)c1,14.6 µM (active),–
CC(=O)c1c(C)oc2c1cc(NS(=O)(=O)c1ccc(Br)cc1)c1ccccc12,2.91 µM (active),–
COc1cc(C2Nc3ccc4ncccc4c3C3=C2C(=O)CCC3)ccc1O (configuration not stated),7.04 µM (active),–
Nc1c(C(=O)N/N=C/c2cccnc2)oc2nc(-c3ccccc3)cc(-c3ccco3)c12,4.11 µM (active),–
CN(C)/C=N/C1=C(C#N)C(c2cccs2)c2ccc3ccccc3c2O1 (configuration not stated),4.98 µM (active),–
CCOc1cc(/C=C2\N=C(SC(C)C(N)=O)N(c3ccc(OC(F)F)cc3)C2=O)ccc1O (configuration not stated),4.44 µM (active),–
CCN(CC)c1ccc2cc(-c3nnc(-c4ccccc4)o3)c(=O)oc2c1,0.112 µM (active),–
Cc1cc(C)cc(Oc2nc(C(F)(F)F)nc3ccccc23)c1,11.2 µM (active),–
CN(C)c1ccc(/C=C2\SC(=S)N(Nc3ncc(C(F)(F)F)cc3Cl)C2=O)cc1,6.51 µM (active),–

Structure (SMILES),Potency,"activity, negative = inhibitor"
CCCN1CCC(=NNc2ccc(S(=O)(=O)N3CCOCC3)cc2[N+](=O)[O-])CC1,3.96 µM (active),–
Cn1c(/C=C/c2ccc([N+](=O)[O-])o2)nc2ccccc2c1=O,23.1 µM (active),–
CCOC(=O)c1ccc(/C=C2/C=C(c3ccccc3)N(c3ccc(Cl)c(C(=O)O)c3)C2=O)cc1,20.6 µM (active),–
CN(C)c1ccc(/C=C/c2cc(N(C)C)nc3ccccc23)cc1,8.2 µM (active),–
CCCn1nc(C(=O)N2CC(=O)Nc3ccccc32)c2ccccc2c1=O,11.2 µM (active),–
O=C(CCc1ccccc1)Nc1ccc(Cl)cn1,3.96 µM (active),–
CC(=O)Nc1sc(/C(C#N)=C\c2cccc(Cl)c2)nc1-c1ccc(C)cc1,11.6 µM (active),–
CCOc1ccccc1C1NC(=O)c2ccccc2N1 (configuration not stated),3.53 µM (active),–
CN1C(=O)c2cccc(NCCCN3C(=O)c4ccccc4C3=O)c2C1=O,18.4 µM (active),–
CCOc1cccc(-n2nnnc2-c2ccc(OC)cc2)c1,4.44 µM (active),–
CCN(Cc1ccccc1)c1ccc(/C=C/c2nccc3ccccc23)cc1,20.6 µM (active),–
CC(NC(=S)Nc1cccc(C(F)(F)F)c1)C(C)(C)C (configuration not stated),–,-9.15%
CCN1/C(=C/c2cc[n+](C)cc2)C=Cc2cc(C)ccc21,18.4 µM (active),–
Cc1ccc(NC(=S)N=Nc2c(O)n(C)c3ccc(S(=O)(=O)N4CCOCC4)cc23)cc1,–,7.68%
Cn1c(=O)c2c(nc(NC3CCCC3)n2C)n(C)c1=O,–,7.15%
N=C1S/C(=C\c2ccc(-c3cccc(Cl)c3)o2)C(=O)N1c1nccs1,18.4 µM (active),–
O=C(NCc1ccc2c(c1)OCO2)c1cc([N+](=O)[O-])ccc1N1CCOCC1,4.98 µM (active),–
CN(C)C(=O)c1cccc(-c2cnc3c(NC=O)cc(-c4ccccc4F)cn23)c1,–,1.13% [at 36.9 µM]
CN(C)c1ccc(/C=C/c2ccnc3ccc(-c4ccccc4)cc23)cc1,9.2 µM (active),–
N#CCc1ccc(NC(=O)/C=C/c2ccc([N+](=O)[O-])o2)cc1,11.6 µM (active),–
O=C1CSC(=S)N1Cc1cccnc1,13 µM (active),–
COc1cc(N2CCCC2)c(OC)cc1/C=C(/C#N)c1ccc(F)cc1,9.2 µM (active),–
CN(C)c1ccc(C=Cc2nccc3ccccc23)cc1,14 µM (active),–
